# From PubChem BioAssay (NCI)
# “And” between values parts separate entries of the source, which are not always exact repeats. Equal entries are not always repeated. Compounds without any hit were thinned out: in the full panel of roughly 83,000, 20% have a hit.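 96-well plates, one dose, 48 hours. Percent growth reported; active if below 10.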 Values without a mark were called inactive. The source made the active and inactive calls.
# Test system: SR leukemia
# Assay: NCI-60 one-dose screen, 48 h (100 = growth as untreated, 0 = no growth, -100 = all killed)
# Details: 10 µM
# Method: Growth inhibition of the SR human tumor cell line is measured as a screen for anti-cancer activity. Cells are grown in 96 well plates and exposed to the test compound for 48 hours. Compounds are tested at a single concentration, which is 10^-5 M for most compounds. The reported endpoint is percent growth (GI% or GIPRCNT), where numbers from 0 - 100% represent growth inhibition, and numbers from -100% - 0 represent cell death. For example, a value of 40 represents 60% growth inhibition. A value of 0 means no net growth occurred over the course of the experiment. A value of -40 indicates 40% of cells at the beginning of the experiment died by the end of the experiment. A value of -100 means all cells are dead at the end of the experiment.
# NCI-60 Human Tumor Cell Lines Screen was performed using the standard one-dose NCI protocol, which is described in more detail at https://dtp.cancer.gov/discovery_development/nci-60/default.htm.
# Compounds with GIPRCNT values below 10 were considered active. Activity score was based on GIPRCNT using the following formula: […]
# Score is 0 for GIPRCNT values of 100 or above, 50 for GIPRCNT values of 0, and 100 for GIPRCNT values of -100.
row,Structure (SMILES),growth
1,S=c1nc[nH]c2nc[nH]c12,18.1%

# Same assay, conditions: 10 µM unless noted
row,Structure (SMILES),growth
1,NCCCCCC(=O)O,108% and 79.8% and 111%
2,Cc1cc2ccccc2c2cc3ccccc3cc12,40.8%
3,CCC/C(=N/NC(N)=O)c1ccco1,96.1%
4,O=C(OCc1ccccc1)c1ccccc1,104% and 86.5%
5,C=CCN1C(=O)c2ccccc2C1=O,99.9%
6,Cc1cccc(Cl)c1N,98.9%
7,CCc1ccccc1-n1[nH]c(C)c(C=N)c1=O,94.8%
8,S=c1ccc2ccccc2[nH]1,109% and 97.3%
9,CCCC(=O)Oc1ccc2ccccc2c1,110%
10,CCCCCCC(C)CC1=C(O)c2ccccc2C(=O)C1=O (stereo not given),61.7%
11,Cc1ccc2cccc([N+](=O)[O-])c2n1,97.7% and 94%
12,COC(=O)c1nc(N)nc(C(=O)OC)c1C(=O)c1ccc(F)cc1,112%
13,O=C(c1ccccc1)C1(Br)CCCCC1,149%
14,COCCNC(C)=O,118%
15,CCOC(=O)C1=CC(=O)CC(C)(C)O1,82.1% and 114%
16,O=C(O)c1cc(=O)[nH]c(=O)[nH]1,104%
17,Nc1ccc(O)c(C(=O)O)c1,99.8%
18,CC(=O)c1cccc(OC(=O)c2ccccc2)c1,65.6%
19,COC(=O)c1nc(=S)[nH]c(C(=O)OC)c1C(=O)c1ccccc1,113%

row,Structure (SMILES),growth
1,OC(CC(c1ccccc1)c1cccc2ccccc12)(c1ccccc1)c1ccccc1 (stereo not given),94.9% and 63.1%
2,CS(=O)(=O)OCC1NC(=O)C(COS(C)(=O)=O)NC1=O (stereo not given),104% and 125%
3,CSc1nc(N)c(N)c(N)n1,90.8%
4,CC(=O)/C(N=Nc1ccc(S(=O)(=O)c2ccc(N=N/C(C(C)=O)=C(/C)O)cc2)cc1)=C(\C)O,101%
5,O=C(O)/C=C/C=C/c1ccccc1,104% and 109%
6,CCOC(=N)c1ccc(C(=N)OCC)cc1,91.7%
7,CNc1ccc(O)cc1,126%
8,CC(C)(C)OC(=O)CC1(O)CCCCC1,105%
9,O=C1C=CC[C@H](/C=C/c2ccccc2)O1,5.19% (active)
10,CCOC(=O)NC(N)=O,90.3% and 108%
11,Cc1ccc(S(=O)(=O)n2ccnc2)cc1,140%
12,CC1(C)OC(=O)C(=Cc2ccc(C#N)cc2)C(=O)O1,93.5% and 89%
13,CC(=O)Nc1ccc2oc(=O)ccc2c1,82.3%
14,O=c1[nH]c(=O)c2[nH]c(=O)[nH]c2[nH]1,114%
15,CC1(CO)CCCC1NCCNC1CCCC1(C)CO (stereo not given),95.9%
16,O=C1CCC(=O)N1CC1CC2CCC1C2 (stereo not given),84.7% and 78.9%
17,COc1ccc2oc3cc(NCCN(C)C)ccc3c(=O)c2c1,38.9%
18,CCOP(=O)(OCC)/C(C#N)=C/c1c(C)[nH]c2ccccc12,94.8%
19,CC1CC(O)CC(C)(C)C1.CC1CC(O)CC(C)(C)C1.CC1CC(O)CC(C)(C)C1.CC1CC(O)CC(C)(C)C1.[Ti] (stereo not given),81.1%

# Same assay, conditions: 50 µM
row,Structure (SMILES),growth
1,S=c1nc[nH]c2nc[nH]c12,26.6%
